Measured values: publication PMC7862700, “An all-to-all approach to the identification of sequence-specific readers for epigenetic DNA modifications on cytosine”

Columns and labels:
Experiment in all cases: DAPPL (digital affinity profiling via proximity ligation, sequencing); 10 mM Tris-HCl pH 7.5, 50 mM NaCl, 1 mM DTT, 4% glycerol, room temperature, 30 min; GST-TFs on glutathione beads, 16-mer random dsDNA library, 0.1% formaldehyde crosslink after washing; high values mean tight binding
FLI1 = molecular target: T1, FLI1 (Homo sapiens, UniProt Q01543 1-452); conditions: protein: recombinant; tags: N-terminal GST; dsDNA, one strand shown
T1 sequence: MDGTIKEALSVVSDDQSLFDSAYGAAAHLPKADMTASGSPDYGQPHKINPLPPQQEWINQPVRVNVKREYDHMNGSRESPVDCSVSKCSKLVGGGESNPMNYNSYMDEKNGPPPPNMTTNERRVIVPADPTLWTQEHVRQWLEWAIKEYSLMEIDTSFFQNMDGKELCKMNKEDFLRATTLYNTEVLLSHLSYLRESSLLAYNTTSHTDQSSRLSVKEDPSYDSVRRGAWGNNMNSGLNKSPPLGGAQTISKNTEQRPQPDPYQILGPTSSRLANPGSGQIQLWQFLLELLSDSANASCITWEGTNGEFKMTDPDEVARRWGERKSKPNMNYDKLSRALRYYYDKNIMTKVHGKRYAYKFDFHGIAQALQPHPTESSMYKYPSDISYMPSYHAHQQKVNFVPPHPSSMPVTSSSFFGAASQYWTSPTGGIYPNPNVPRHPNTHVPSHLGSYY
How it was run: (§1)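 Binding signal is each hexamer's read frequency for a factor divided by its frequency in the tag-only sample. The factors were GST-fused human transcription factors from yeast, captured on glutathione beads, DNA-barcoded and pooled with that sample. Pools were incubated with 200 nmole of a random double-stranded 16-mer DNA library in Tris/NaCl/DTT/glycerol buffer at room temperature for 30 min, then washed, crosslinked with 0.1% formaldehyde, proximity-ligated with BsaI/T4 ligase (1 h, 37 °C), PCR-amplified and sequenced on an Illumina NextSeq500.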

ELK1 = molecular target: T2, ELK1 (Homo sapiens, UniProt P19419 1-428); conditions: protein: recombinant; tags: N-terminal GST; dsDNA, one strand shown
T2 sequence: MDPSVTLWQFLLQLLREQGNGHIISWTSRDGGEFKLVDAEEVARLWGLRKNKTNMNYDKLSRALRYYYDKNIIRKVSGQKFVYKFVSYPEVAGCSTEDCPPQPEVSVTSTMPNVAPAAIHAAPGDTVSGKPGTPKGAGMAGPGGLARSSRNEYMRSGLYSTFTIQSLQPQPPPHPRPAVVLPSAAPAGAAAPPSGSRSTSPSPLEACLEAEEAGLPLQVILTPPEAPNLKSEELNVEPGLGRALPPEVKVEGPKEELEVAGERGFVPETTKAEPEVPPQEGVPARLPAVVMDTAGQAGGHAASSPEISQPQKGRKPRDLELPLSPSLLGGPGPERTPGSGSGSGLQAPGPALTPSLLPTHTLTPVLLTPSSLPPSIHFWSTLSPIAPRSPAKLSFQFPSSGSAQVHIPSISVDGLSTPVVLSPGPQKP
How it was run: as §1

GABPA = molecular target: T3, GABPA (Homo sapiens, UniProt Q06546 1-454); conditions: protein: recombinant; tags: N-terminal GST; dsDNA, one strand shown
T3 sequence: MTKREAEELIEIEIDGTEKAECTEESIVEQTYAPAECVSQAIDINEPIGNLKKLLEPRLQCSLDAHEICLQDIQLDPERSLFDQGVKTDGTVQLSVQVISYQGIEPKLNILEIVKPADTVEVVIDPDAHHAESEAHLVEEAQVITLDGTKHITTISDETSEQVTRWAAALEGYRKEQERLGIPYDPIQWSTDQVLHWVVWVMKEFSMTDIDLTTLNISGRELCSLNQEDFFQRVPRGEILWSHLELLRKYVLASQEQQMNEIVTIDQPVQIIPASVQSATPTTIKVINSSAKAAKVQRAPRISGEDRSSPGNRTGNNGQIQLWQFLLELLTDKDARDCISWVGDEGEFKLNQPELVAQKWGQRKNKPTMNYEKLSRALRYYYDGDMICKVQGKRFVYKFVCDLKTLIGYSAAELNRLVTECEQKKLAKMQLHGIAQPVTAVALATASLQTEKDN
How it was run: as §1

ERG = molecular target: T4, ERG (Homo sapiens, UniProt P11308 1-479); conditions: protein: recombinant; tags: N-terminal GST; dsDNA, one strand shown
T4 sequence: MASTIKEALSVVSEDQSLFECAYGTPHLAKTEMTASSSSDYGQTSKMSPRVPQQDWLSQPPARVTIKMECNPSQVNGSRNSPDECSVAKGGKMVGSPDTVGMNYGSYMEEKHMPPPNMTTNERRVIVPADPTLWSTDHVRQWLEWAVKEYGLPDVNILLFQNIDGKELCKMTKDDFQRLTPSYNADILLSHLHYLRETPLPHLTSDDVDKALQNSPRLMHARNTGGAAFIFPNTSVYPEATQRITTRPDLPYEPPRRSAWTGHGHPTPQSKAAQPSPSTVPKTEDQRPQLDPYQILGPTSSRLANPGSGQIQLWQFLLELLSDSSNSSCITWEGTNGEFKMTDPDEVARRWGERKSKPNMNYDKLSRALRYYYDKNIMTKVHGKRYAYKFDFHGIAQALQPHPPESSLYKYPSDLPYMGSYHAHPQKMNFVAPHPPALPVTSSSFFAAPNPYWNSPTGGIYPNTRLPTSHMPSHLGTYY
How it was run: as §1

ELF1 = ELF1 (Homo sapiens, UniProt P32519 1-619); conditions: protein: recombinant; tags: N-terminal GST; dsDNA, one strand shown
How it was run: as §1

EHF = molecular target: T5, EHF (Homo sapiens, UniProt Q9NZC4 1-300); conditions: protein: recombinant; tags: N-terminal GST; dsDNA, one strand shown
T5 sequence: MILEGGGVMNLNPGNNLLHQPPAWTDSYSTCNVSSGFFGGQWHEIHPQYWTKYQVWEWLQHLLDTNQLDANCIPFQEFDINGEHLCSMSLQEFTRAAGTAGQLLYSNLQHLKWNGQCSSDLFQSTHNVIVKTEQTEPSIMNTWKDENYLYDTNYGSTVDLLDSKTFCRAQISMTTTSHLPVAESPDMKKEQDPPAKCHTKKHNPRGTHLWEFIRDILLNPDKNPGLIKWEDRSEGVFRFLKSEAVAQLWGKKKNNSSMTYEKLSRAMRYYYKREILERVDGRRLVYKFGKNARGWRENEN
How it was run: as §1

SPI1 = SPI1 (Homo sapiens, UniProt P17947 1-270); conditions: protein: recombinant; tags: N-terminal GST; dsDNA, one strand shown
How it was run: as §1

SPIB = SPIB (Homo sapiens, UniProt Q01892 1-262); conditions: protein: recombinant; tags: N-terminal GST; dsDNA, one strand shown
How it was run: as §1

ELK3 = molecular target: T6, ELK3 (Homo sapiens, UniProt P41970 1-407); conditions: protein: recombinant; tags: N-terminal GST; dsDNA, one strand shown
T6 sequence: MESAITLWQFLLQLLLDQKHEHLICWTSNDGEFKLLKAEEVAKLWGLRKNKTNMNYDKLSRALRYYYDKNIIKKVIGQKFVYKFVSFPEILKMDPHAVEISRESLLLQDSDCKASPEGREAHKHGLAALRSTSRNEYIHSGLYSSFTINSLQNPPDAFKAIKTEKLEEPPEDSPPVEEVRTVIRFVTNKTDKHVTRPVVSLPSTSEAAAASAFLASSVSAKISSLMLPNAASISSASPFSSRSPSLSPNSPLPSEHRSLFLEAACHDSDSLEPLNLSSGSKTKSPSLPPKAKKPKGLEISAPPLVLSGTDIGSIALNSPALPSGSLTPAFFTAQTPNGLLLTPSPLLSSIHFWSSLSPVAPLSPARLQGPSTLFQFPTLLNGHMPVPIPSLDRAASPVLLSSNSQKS
How it was run: as §1

FEV = molecular target: T7, FEV (Homo sapiens, UniProt Q99581 1-238); conditions: protein: recombinant; tags: N-terminal GST; dsDNA, one strand shown
T7 sequence: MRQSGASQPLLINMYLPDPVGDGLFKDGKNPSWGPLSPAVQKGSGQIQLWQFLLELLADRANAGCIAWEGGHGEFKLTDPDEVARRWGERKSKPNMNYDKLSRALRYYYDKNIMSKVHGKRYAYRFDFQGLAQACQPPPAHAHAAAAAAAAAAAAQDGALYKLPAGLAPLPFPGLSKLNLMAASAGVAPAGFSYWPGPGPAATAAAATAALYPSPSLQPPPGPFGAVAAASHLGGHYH
How it was run: as §1

ETV5 = ETV5 (Homo sapiens, UniProt P41161 1-510); conditions: protein: recombinant; tags: N-terminal GST; dsDNA, one strand shown
How it was run: as §1

HSF1 = HSF1 (Homo sapiens, UniProt Q00613 1-529); conditions: protein: recombinant; tags: N-terminal GST; chain copies: 3; dsDNA, one strand shown
How it was run: as §1

SPIC = molecular target: T8, SPIC (Homo sapiens, UniProt Q8N5J4 1-248); conditions: protein: recombinant; tags: N-terminal GST; dsDNA, one strand shown
T8 sequence: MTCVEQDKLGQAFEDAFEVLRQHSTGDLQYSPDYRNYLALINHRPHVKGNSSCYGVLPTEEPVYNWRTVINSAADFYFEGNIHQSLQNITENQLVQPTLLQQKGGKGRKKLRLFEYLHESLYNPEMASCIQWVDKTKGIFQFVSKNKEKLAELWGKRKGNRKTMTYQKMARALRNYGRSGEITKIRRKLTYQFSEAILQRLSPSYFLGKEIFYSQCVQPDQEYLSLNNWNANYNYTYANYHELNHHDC
How it was run: as §1

ELF4 = ELF4 (Homo sapiens, UniProt Q99607 1-663); conditions: protein: recombinant; tags: N-terminal GST; dsDNA, one strand shown
How it was run: as §1

ELK4 = molecular target: T9, ELK4 (Homo sapiens, UniProt P28324-2 1-405); conditions: protein: recombinant; tags: N-terminal GST; dsDNA, one strand shown
T9 sequence: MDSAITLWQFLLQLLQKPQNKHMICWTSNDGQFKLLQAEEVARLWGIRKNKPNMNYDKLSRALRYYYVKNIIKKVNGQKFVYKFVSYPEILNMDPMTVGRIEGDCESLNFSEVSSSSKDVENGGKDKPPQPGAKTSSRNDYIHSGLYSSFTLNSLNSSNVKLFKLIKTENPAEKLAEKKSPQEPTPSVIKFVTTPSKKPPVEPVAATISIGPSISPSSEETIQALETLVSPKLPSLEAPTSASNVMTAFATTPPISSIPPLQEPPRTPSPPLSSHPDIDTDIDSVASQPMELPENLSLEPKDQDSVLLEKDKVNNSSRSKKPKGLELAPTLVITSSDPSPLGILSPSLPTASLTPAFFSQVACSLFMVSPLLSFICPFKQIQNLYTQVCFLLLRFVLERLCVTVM
How it was run: as §1

ETV2 = molecular target: T10, ETV2 (Homo sapiens, UniProt O00321 1-342); conditions: protein: recombinant; tags: N-terminal GST; dsDNA, one strand shown
T10 sequence: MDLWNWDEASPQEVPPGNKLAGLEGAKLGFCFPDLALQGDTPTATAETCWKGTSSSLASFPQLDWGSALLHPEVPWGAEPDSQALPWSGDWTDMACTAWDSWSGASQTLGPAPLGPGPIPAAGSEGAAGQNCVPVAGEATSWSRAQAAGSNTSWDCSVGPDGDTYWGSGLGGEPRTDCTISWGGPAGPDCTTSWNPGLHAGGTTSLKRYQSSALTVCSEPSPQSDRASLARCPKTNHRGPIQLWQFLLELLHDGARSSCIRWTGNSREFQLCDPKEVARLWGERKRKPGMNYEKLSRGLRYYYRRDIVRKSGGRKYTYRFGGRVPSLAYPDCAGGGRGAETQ
How it was run: as §1

ELF3 = molecular target: T11, ELF3 (Homo sapiens, UniProt P78545 1-371); conditions: protein: recombinant; tags: N-terminal GST; dsDNA, one strand shown
T11 sequence: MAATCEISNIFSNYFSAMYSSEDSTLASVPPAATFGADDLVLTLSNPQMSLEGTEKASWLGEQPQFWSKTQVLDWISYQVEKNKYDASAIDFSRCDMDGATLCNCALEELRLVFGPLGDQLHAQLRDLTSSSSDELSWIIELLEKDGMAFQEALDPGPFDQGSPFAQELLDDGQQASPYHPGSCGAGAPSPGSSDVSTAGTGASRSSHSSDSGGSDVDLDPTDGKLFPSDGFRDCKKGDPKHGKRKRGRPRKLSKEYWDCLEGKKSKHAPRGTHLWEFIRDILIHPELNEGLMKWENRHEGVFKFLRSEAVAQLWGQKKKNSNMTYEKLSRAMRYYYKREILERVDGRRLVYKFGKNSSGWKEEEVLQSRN
How it was run: as §1

CRX = CRX (Homo sapiens, UniProt O43186 1-299); conditions: protein: recombinant; tags: N-terminal GST; dsDNA, one strand shown
How it was run: as §1

ETV1 = ETV1 (Homo sapiens, UniProt P50549 1-477); conditions: protein: recombinant; tags: N-terminal GST; dsDNA, one strand shown
How it was run: as §1

Chain of ETV5 (P41161 whole entry): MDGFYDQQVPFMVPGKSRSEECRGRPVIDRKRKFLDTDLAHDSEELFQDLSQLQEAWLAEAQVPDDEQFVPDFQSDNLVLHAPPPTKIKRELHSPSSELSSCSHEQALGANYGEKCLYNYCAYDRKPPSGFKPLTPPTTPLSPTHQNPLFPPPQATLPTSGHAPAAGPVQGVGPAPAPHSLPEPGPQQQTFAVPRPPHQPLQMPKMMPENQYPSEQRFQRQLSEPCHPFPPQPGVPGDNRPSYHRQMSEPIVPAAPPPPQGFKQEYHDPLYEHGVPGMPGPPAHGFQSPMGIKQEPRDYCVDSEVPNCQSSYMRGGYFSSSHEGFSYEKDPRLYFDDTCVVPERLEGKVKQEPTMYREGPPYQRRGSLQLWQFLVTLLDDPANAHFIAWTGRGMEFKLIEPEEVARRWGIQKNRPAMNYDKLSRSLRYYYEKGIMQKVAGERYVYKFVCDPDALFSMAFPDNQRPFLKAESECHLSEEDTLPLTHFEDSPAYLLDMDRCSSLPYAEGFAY
Chain of HSF1 (Q00613 whole entry): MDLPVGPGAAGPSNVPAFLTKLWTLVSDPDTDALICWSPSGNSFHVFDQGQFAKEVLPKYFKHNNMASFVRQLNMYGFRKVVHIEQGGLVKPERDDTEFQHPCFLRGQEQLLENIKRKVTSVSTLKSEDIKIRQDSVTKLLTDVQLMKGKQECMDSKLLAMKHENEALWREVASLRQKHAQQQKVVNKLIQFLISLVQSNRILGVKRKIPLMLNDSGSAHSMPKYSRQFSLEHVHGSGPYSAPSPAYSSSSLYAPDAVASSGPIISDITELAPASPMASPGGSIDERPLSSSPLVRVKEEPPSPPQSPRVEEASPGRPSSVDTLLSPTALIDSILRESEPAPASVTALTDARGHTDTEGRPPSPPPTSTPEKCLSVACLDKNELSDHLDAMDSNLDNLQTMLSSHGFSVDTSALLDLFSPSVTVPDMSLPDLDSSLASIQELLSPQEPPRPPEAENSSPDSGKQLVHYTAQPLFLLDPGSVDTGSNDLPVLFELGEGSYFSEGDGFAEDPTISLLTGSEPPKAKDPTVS
Chain of ELF4 (Q99607 whole entry): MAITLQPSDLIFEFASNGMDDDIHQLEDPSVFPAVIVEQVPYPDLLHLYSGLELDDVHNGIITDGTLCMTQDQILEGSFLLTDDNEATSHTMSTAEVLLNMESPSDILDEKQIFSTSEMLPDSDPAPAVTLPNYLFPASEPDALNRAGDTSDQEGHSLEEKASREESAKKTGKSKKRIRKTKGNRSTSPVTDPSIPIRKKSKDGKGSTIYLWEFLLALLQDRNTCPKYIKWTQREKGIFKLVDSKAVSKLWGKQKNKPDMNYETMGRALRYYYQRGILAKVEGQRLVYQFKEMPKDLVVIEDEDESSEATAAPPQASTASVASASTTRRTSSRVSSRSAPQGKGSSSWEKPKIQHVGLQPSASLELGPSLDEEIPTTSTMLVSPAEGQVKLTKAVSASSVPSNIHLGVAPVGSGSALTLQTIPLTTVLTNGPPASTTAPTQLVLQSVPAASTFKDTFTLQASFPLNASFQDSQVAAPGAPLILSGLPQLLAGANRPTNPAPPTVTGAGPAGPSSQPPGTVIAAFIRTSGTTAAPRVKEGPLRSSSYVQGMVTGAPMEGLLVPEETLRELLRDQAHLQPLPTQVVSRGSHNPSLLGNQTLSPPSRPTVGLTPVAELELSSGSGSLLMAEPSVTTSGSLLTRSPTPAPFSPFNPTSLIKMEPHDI
Chain of SPIB (Q01892 whole entry): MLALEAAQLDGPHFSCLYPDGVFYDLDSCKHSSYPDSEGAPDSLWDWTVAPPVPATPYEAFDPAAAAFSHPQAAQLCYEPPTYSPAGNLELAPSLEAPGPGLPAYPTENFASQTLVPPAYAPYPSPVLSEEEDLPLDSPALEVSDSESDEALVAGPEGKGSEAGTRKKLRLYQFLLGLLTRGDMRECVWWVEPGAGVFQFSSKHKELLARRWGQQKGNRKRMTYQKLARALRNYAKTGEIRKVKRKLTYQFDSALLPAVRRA
Chain of CRX (O43186 whole entry): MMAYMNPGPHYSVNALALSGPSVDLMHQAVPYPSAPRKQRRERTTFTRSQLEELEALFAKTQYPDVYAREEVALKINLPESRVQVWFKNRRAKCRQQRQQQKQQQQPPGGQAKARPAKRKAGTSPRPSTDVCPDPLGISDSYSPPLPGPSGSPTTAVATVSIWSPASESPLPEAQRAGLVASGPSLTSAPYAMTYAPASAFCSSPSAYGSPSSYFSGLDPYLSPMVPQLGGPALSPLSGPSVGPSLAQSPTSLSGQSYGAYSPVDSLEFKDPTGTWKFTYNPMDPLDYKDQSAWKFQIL
Chain of ELF1 (P32519 whole entry): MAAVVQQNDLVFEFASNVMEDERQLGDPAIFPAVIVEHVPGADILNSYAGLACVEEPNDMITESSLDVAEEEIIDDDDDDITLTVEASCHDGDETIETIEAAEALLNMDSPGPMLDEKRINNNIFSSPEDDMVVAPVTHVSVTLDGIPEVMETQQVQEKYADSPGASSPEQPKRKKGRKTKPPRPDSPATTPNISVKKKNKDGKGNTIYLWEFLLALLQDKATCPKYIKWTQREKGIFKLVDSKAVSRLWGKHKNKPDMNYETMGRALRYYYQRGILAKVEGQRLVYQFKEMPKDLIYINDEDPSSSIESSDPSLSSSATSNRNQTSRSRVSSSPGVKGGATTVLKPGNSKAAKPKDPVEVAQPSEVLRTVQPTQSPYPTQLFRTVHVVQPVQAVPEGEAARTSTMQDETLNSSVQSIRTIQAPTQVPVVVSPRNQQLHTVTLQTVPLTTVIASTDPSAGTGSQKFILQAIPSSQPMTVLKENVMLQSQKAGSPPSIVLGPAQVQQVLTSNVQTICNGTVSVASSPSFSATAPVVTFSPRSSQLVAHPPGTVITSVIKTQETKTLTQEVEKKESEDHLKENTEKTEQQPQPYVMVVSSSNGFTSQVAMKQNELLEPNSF
Chain of ETV1 (P50549 whole entry): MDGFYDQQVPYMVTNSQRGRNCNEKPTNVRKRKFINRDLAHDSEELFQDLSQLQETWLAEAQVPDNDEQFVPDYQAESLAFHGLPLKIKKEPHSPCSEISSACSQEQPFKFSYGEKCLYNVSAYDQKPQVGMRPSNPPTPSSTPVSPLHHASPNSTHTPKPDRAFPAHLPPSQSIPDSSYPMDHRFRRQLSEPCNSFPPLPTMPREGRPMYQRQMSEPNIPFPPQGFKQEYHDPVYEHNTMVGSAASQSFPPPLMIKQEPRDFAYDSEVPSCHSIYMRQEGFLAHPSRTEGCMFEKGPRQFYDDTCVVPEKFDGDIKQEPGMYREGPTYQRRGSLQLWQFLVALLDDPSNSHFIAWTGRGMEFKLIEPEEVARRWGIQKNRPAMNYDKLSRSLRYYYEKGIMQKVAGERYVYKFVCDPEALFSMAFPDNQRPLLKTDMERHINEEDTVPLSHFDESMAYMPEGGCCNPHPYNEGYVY

## CAGCTT
FLI1
  binding signal: 1.2 fold enrichment (6-mer frequency, TF over GST control)
ELK1
  binding signal: 1.27 fold enrichment (6-mer frequency, TF over GST control)
GABPA
  binding signal: 1.22 fold enrichment (6-mer frequency, TF over GST control)
ERG
  binding signal: 1.2 fold enrichment (6-mer frequency, TF over GST control)
ELF1
  binding signal: 1.26 fold enrichment (6-mer frequency, TF over GST control)
EHF
  binding signal: 1.22 fold enrichment (6-mer frequency, TF over GST control)
SPI1
  binding signal: 1.19 fold enrichment (6-mer frequency, TF over GST control)
SPIB
  binding signal: 1.2 fold enrichment (6-mer frequency, TF over GST control)
ELK3
  binding signal: 1.3 fold enrichment (6-mer frequency, TF over GST control)
FEV
  binding signal: 1.2 fold enrichment (6-mer frequency, TF over GST control)
ETV5
  binding signal: 1.17 fold enrichment (6-mer frequency, TF over GST control)
HSF1
  binding signal: 1.43 fold enrichment (6-mer frequency, TF over GST control)
SPIC
  binding signal: 1.01 fold enrichment (6-mer frequency, TF over GST control)
ELF4
  binding signal: 1.19 fold enrichment (6-mer frequency, TF over GST control)
ELK4
  binding signal: 1.24 fold enrichment (6-mer frequency, TF over GST control)
ETV2
  binding signal: 1.36 fold enrichment (6-mer frequency, TF over GST control)
ELF3
  binding signal: 1.19 fold enrichment (6-mer frequency, TF over GST control)
CRX
  binding signal: 1.9 fold enrichment (6-mer frequency, TF over GST control)
ETV1
  binding signal: 1.16 fold enrichment (6-mer frequency, TF over GST control)
